Results as given in PubChem BioAssay (NCATS).
Inconclusive results are not listed. Activity calls are given as the source filed them. The call rests on the fitted dose curve; in most records, active means well fitted activation curve with a large enough effect; inconclusive means small, poorly fitted or top-dose-only effect; inactive means no such curve, though single readings can be large or run the other way.

target: Cellular tumor antigen p53 (Homo sapiens) (UniProt P04637); experiment: Primary qHTS for small molecule compounds that upregulate eGFP-tagged delta133p53alpha (in N-terminal) cells. (AID 2060322); details: NCI-H358 eGFP-delta133p53alpha fluorescence, 24 h; activation: stronger effect = higher value; further: nearly all actives have a fitted effect of over 75% in size;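 on activation: series mostly up to about 56 µM; 0% = DMSO vehicle and 100% = reference activator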
Sequence (P04637 whole entry, looked up): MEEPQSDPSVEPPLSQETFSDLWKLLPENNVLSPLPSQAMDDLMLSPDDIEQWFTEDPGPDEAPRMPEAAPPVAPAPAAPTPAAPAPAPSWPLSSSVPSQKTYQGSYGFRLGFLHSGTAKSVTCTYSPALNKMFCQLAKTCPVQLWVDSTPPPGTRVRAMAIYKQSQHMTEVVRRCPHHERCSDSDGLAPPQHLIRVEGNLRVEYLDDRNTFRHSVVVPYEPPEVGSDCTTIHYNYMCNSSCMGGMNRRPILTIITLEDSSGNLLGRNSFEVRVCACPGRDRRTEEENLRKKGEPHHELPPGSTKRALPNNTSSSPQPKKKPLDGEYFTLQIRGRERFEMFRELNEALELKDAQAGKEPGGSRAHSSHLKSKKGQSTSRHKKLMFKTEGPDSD
Method in brief: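 NCI-H358 cells pre-induced 24 h with 10 ng/ml doxycycline to express N-terminal eGFP-delta133p53alpha, then dosed 24 h at 37C without doxycycline; fixed, Hoechst-stained, GFP intensity by laser scanning cytometry, normalized to DMSO (0%) and 57.5 uM 5-azacytidine (100%).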
Potency means the concentration at half of the fitted maximal effect.

Structure (SMILES)	activation	Potency
O=C1CC2(CCCC2)CC(=O)N1CCNCC1COc2ccccc2O1 (centres undefined)	-5.86% (inactive)	
COc1ccc2nc(NC(=O)Nc3ccccc3)sc2c1	-19.8% (inactive)	
O=C(O)[C@@H]1[C@H]2C[C@H]3c4[nH]c5ccccc5c4CCN3C[C@@H]2CC[C@@H]1O		3.09 µM (active)
CCCCCOc1ccccc1/C(=C\SC)n1ccnc1	-16.7% (inactive)	
CCC(=O)NC[C@H](Cc1ccc(OCCc2nc(-c3ccccc3)oc2C)cc1)NC(C)=CC(=O)c1ccc(C(F)(F)F)cc1	17.2% (inactive)	
C[C@@H]1C[C@H]2[C@@H]3C[C@H](F)C4=CC(=O)C(Cl)=C[C@]4(C)[C@@]3(F)[C@@H](O)C[C@]2(C)[C@@]1(O)C(=O)CO	-14.1% (inactive)	
CCN(CCCc1ccccc1)CCCc1ccccc1	-1.67% (inactive)	
CCCc1c2oc(C(=O)O)cc(=O)c2cc2c(=O)cc(C(=O)O)n(CC)c12	-10% (inactive)	
O=C1C(O)=C(O)C(=O)C(O)=C1O	-14.1% (inactive)	
CN(C)CCN1CCN(c2cccc(Cl)c2)C1=O	-13% (inactive)	
CC(=C(CCOC(=O)C(C)C)SSC(CCOC(=O)C(C)C)=C(C)N(C=O)Cc1cnc(C)nc1N)N(C=O)Cc1cnc(C)nc1N	-4.18% (inactive)	
CC(=O)c1ccc2c(c1)N(CCCN1CCC(CCO)CC1)c1ccccc1S2	0% (inactive)	
OC[C@H]1O[C@@H](Oc2cc(O)cc(C=Cc3ccc(O)cc3)c2)[C@H](O)[C@@H](O)[C@H]1O	9.98% (inactive)	
CC(=O)N(CC(O)CN(C(C)=O)c1c(I)c(C(=O)NCC(O)CO)c(I)c(C(=O)NCC(O)CO)c1I)c1c(I)c(C(=O)NCC(O)CO)c(I)c(C(=O)NCC(O)CO)c1I (centres undefined)	-16.7% (inactive)	
CCCCOC(=O)CC(CC(=O)OCCCC)(OC(C)=O)C(=O)OCCCC	-31.1% (inactive)	
COc1ccnc2[nH]cc(C(=O)C(=O)N3CCN(C(=O)c4ccccc4)C[C@@H]3C)c12	3.59% (inactive)	
CC(C)C(=O)Nc1cccc(C2CN3CCSC3=N2)c1 (centres undefined)	6.69% (inactive)	
FC(F)(F)C(F)(F)C(F)(F)C(F)(F)C(F)(F)C(F)(F)C(F)(F)C(F)(F)Br	-14.1% (inactive)	
C[C@H]1[C@H](O)O[C@@H]2O[C@@]3(C)CC[C@@H]4[C@H](C)CC[C@@H]1[C@@]24OO3		21.7 µM (active)
CC(=O)N[C@@H](Cc1ccc(O)cc1)C(=O)O	0.837% (inactive)	

Structure (SMILES)	activation	Potency
C[C@H](NCc1ccc(OCc2cccc(F)c2)cc1)C(N)=O		24.3 µM (active)
CCC[C@@H](NC(=O)[C@@H]1[C@H]2CCC[C@@H]2CN1C(=O)[C@@H](NC(=O)[C@@H](NC(=O)c1cnccn1)C1CCCCC1)C(C)(C)C)C(=O)C(=O)NC1CC1	19.1% (inactive)	
COc1cc2c3cc1Oc1cc(ccc1O)C[C@@H]1c4c(cc(OC)c(O)c4Oc4ccc(cc4)C[C@@H]3N(C)CC2)CC[N+]1(C)C	19.8% (inactive)	
Nc1ncn([C@@H]2O[C@H](CO)[C@@H](O)[C@@H]2O)c(=O)n1	26.1% (inactive)	
C[C@]12C=CC(=O)N[C@@H]1CC[C@H]1[C@H]3CC[C@@H](C(=O)Nc4cc(C(F)(F)F)ccc4C(F)(F)F)[C@@]3(C)CC[C@@H]12	9.28% (inactive)	
CCCCCC1Nc2cc(C(F)(F)F)c(S(N)(=O)=O)cc2S(=O)(=O)N1 (centres undefined)	-4.18% (inactive)	
CN1C(=O)CC(C)(c2ccccc2)C1=O (centres undefined)	23.4% (inactive)	
CCc1ccc(C(=O)C(C)CN2CCCCC2)cc1 (centres undefined)	-5.86% (inactive)	
CC(C)=CCNc1ncnc2c1ncn2[C@@H]1O[C@H](CO)[C@@H](O)[C@H]1O	-20.9% (inactive)	
Cc1ncc(CO)c(CO)c1O	-24.3% (inactive)	
CCc1cccc2c(CCO)c[nH]c12	-27.7% (inactive)	
CC(C)(C)C(=O)NCCCC(=O)O	-17.6% (inactive)	
OCc1c[nH]c2ccccc12		31.7 µM (active)
OC1(c2ccccc2)CCNCC1	0.565% (inactive)	
Cn1cncc1[C@@](N)(c1ccc(Cl)cc1)c1ccc2c(c1)c(-c1cccc(Cl)c1)cc(=O)n2C	15.2% (inactive)	
C=C1C(=O)OC2C=C(C)CCC=C(C)CCC12 (centres undefined)	22% (inactive)	
CC(C)(C)CC(=O)OCC(=O)[C@@]1(O)CC[C@H]2[C@@H]3CCC4=CC(=O)C=C[C@]4(C)[C@H]3[C@@H](O)C[C@@]21C	-9.21% (inactive)	
CC=CC1=C(C(=O)O)N2C(=O)[C@H](NC(=O)[C@H](N)c3ccc(O)cc3)[C@@H]2SC1	11.1% (inactive)	
CCCCCCCCCCCCCCCCN	-20.1% (inactive)	
